From PubChem BioAssay (Tox21) come the findings set out here.

Assay [1] is described as follows: qHTS assay to identify small molecule antagonists of the thyroid receptor (TR) signaling pathway (AID 743065; active = well fitted curve in the direction sought with a large enough effect in the repeat runs; an effect the other way counts as inactive or inconclusive; note: nearly all actives have a fitted effect of over 55% in size; note: potency is the fitted concentration of half-maximal effect). The method in brief: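 GH3.TRE-Luc rat pituitary cells (two TREs driving luciferase) were dosed with compound, then stimulated with 1 nM T3 (final) for 23.5 h at 37 C. ONE-Glo luminescence was the read-out, with CellTiter-Fluor fluorescence as the cytotoxicity counter-screen.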

The test system of assay [2] is thyroid hormone receptor (rat, GH3 cells). The assay can be described thus: qHTS assay to identify small molecule agonists of the thyroid receptor (TR) signaling pathway (AID 743066).
For assay [3], the target named is Estrogen receptor (Homo sapiens) (UniProt P03372). As to the kind of experiment: qHTS assay to identify small molecule antagonists of the estrogen receptor alpha (ER-alpha) signaling pathway (AID 743069; active = well fitted curve in the direction sought with a large enough effect in the signal ratio in the repeat runs, not every such curve was filed as active; the % refers to the signal ratio). The method in brief: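 HEK293 ER-alpha-UAS-bla GripTite cells, held overnight in 2% charcoal-stripped FBS, 5,000 cells/well, preincubated 4 h, then compound plus 17beta-estradiol for 18 h at 37C. Beta-lactamase read by LiveBLAzer B/G FRET substrate, 2 h at room temperature.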
Sequence of Estrogen receptor (Homo sapiens) (P03372 whole entry, looked up): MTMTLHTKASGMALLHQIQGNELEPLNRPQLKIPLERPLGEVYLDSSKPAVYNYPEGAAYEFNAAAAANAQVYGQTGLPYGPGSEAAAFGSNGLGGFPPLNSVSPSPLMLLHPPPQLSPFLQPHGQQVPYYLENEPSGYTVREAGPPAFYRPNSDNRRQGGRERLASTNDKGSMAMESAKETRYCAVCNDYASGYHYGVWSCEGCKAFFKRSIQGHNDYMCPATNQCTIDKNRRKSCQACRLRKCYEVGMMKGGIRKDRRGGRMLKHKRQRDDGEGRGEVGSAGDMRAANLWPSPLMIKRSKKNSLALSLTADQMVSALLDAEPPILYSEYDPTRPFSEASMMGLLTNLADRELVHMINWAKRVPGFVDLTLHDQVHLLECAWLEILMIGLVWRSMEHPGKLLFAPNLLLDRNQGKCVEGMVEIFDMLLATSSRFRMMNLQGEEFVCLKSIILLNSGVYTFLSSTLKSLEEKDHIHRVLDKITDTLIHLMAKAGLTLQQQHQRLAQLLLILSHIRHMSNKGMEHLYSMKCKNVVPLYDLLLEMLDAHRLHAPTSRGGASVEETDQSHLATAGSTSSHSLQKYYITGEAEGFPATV

Assay [4] has the same target. The assay can be described thus: qHTS assay to identify small molecule agonists of the estrogen receptor alpha (ER-alpha) signaling pathway (AID 743075). On the technique in general: In qHTS, concentration-response curves come from the screen itself.
The target is the same in assay [5]. The assay can be described thus: qHTS assay to identify small molecule agonists of the estrogen receptor alpha (ER-alpha) signaling pathway using the BG1 cell line (AID 743079; active = well fitted curve in the direction sought with a large enough effect in the repeat runs; an effect the other way counts as inactive or inconclusive; note: nearly all actives have a fitted effect of over 20% in size; note: potency is the fitted concentration of half-maximal effect).
The nature of assay [6]: qHTS assay to identify small molecule antagonists of the estrogen receptor alpha (ER-alpha) signaling pathway using the BG1 cell line (AID 743080). Note: series mostly up to about 70 µM; nearly all actives have a fitted effect of over 25% in size. An outline of the steps: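 Antagonist mode: compounds in DMSO were pinned onto BG1-Luc-4E2 cells alongside 17beta-estradiol agonist, incubated 21.5 h, and ERE-driven luciferase measured with ONE-Glo. Cytotoxicity was multiplexed using CellTiter-Fluor fluorescence.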

A short description of assay [7]: qHTS assay to identify small molecule antagonists of the estrogen receptor alpha (ER-alpha) signaling pathway using the BG1 cell line - cell viability counter screen (AID 743081; active = well fitted curve in the direction sought with a large enough effect in the repeat runs; an effect the other way counts as inactive or inconclusive;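 note: compound given together with 17beta-estradiol as the ER stimulus; series mostly up to about 70 µM; nearly all actives have a fitted effect of over 45% in size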).
Assay [8] has as its target Aromatase (Homo sapiens) (UniProt P11511). The assay can be described thus: qHTS assay to identify aromatase inhibitors (AID 743083; active = well fitted curve in the direction sought with a large enough effect in the repeat runs; an effect the other way counts as inactive or inconclusive; note: series mostly up to about 70 µM; nearly all actives have a fitted effect of over 55% in size).
Assay [9] is described as follows: qHTS assay to identify small molecule antagonists of the estrogen receptor alpha (ER-alpha) signaling pathway - cell viability counter screen (AID 743074).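 Note: HEK293 cells carrying ER-alpha-UAS-bla reporter stimulated with 17beta-estradiol; nearly all actives have a fitted effect of over 45% in size.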

Records with an inconclusive call do not appear. Active and inactive are the calls of the source. Unless noted, calls come from the whole dose curve.

Sequence of Aromatase (Homo sapiens) (P11511 whole entry, looked up): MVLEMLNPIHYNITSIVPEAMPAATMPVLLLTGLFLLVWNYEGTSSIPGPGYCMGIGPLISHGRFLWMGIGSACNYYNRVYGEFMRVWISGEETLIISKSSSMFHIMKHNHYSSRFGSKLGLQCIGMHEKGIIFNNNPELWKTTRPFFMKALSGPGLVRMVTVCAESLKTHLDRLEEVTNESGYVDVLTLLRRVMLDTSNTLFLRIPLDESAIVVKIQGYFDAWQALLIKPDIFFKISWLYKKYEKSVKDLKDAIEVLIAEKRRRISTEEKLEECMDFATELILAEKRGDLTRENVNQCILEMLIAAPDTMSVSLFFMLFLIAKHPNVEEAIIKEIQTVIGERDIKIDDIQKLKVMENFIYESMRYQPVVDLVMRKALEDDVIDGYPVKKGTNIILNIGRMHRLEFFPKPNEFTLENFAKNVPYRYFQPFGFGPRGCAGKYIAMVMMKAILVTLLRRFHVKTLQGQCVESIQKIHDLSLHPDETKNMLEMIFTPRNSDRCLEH

As to `FC(F)(F)c1ccccc1`, the Potency result in assay [1], in assay [3], in assay [5], in assay [7] and in [8] was “inactive” each time. Also, the result in assay [2], in assay [4] and in [6] was inactive.
Consider `COc1ccc(Nc2ccc(OC)cc2)cc1`, for which the Potency entry in assay [1], in assay [3], in assay [9], in [7] and in assay [8] was “inactive” throughout. Further, the outcome in assay [2] and in assay [4] was inactive. In addition, in assay [5], the Potency was 3.93 µM (active).
On to `Nc1ccc2ccccc2c1S(=O)(=O)O`, for which the Potency result in assay [1], in [9] and in [7] was “inactive” each time. The outcome in assay [2] was inactive.
With `CCCCN1C[C@H](O)[C@@H](O)[C@H](O)[C@H]1CO`, the Potency result in assay [1], in assay [3], in [9], in assay [5] and in assay [8] was “inactive” throughout. The call in assay [2], in assay [4] and in [6] was inactive.
Take `CC(C)Nc1nc(N)nc(Cl)n1`: the Potency entry in [1], in [9], in assay [7] and in assay [8] was “inactive” throughout. Moreover, the result in assay [2] was inactive.
`CN1CCN(c2c(F)cc3c(=O)c(C(=O)O)cn(CCF)c3c2F)CC1`: the Potency result in [1], in assay [3], in [9] and in assay [8] was “inactive” throughout. Also, the call in assay [2], in [4] and in assay [6] was inactive.
With `CC/C=C\CCOC(=O)C(C)C`, the Potency entry in assay [1], in assay [3], in assay [9], in [5], in assay [7] and in [8] was “inactive” throughout. In addition, the outcome in assay [2], in [4] and in assay [6] was inactive.
As for `CC(C)S`, the Potency result in [1], in [3], in assay [9], in [5], in assay [7] and in [8] was “inactive” throughout. Moreover, the call in assay [2], in [4] and in [6] was inactive.
As to `Cc1ncc(CO)c(CN)c1O`, the Potency result in assay [1], in [3], in [9], in assay [7] and in [8] was “inactive” in each case. The compound was classed as inactive in [2], in assay [4] and in [6].
On to `CC(C)C(=O)OCC(C)(C)C(O)C(C)C` (centres undefined), for which the Potency result in [1], in assay [3], in assay [9], in assay [5], in assay [7] and in assay [8] was “inactive” each time. For the same compound, the compound was called inactive in [2], in assay [4] and in assay [6].
As to `OCc1ccccc1O`, the Potency entry in assay [1], in [9], in [7] and in assay [8] was “inactive” throughout. For the same compound, in assay [2], the result was inactive.
Turning to `CCCCCCCCCCCCOCCOS(=O)(=O)O`, in [1], the Potency is 68.6 µM (active). Besides, the call in [2], in assay [4] and in assay [6] was inactive. Also, the Potency entry in assay [9], in assay [7] and in assay [8] was “inactive” in each case.
As for `COC(=O)C(C)O` (centres undefined), the Potency result in assay [1], in [3], in assay [9], in assay [5], in assay [7] and in assay [8] was “inactive” throughout. Further, the result in assay [2], in assay [4] and in assay [6] was inactive.
As to `CC(CNC1CCCCC1)OC(=O)c1ccccc1` (centres undefined), the Potency entry in assay [1], in assay [3], in assay [9], in assay [5], in [7] and in assay [8] was “inactive” in each case. The outcome in assay [2], in assay [4] and in [6] was inactive.
Take `CCN[C@H]1CN(CCCOC)S(=O)(=O)c2sc(S(N)(=O)=O)cc21`: the Potency result in [1], in assay [3], in [9], in assay [5], in [7] and in assay [8] was “inactive” throughout. Also, the compound was called inactive in assay [2], in assay [4] and in [6].
As for `CCN(CC)CCNC(=O)COc1ccc(Cl)cc1`, the Potency result in [1], in assay [3], in [9], in assay [5], in assay [7] and in assay [8] was “inactive” each time. Also, the result in assay [2], in assay [4] and in [6] was inactive.
As to `O=C(Cl)c1cccc([N+](=O)[O-])c1`, the Potency entry in assay [1], in [3], in assay [9], in assay [5], in assay [7] and in [8] was “inactive” in each case. In addition, the result in assay [2], in assay [4] and in [6] was inactive.
On to `CC(=O)N(CC(O)CN(C(C)=O)c1c(I)c(C(=O)NCC(O)CO)c(I)c(C(=O)NCC(O)CO)c1I)c1c(I)c(C(=O)NCC(O)CO)c(I)c(C(=O)NCC(O)CO)c1I` (centres undefined), for which the Potency result in assay [1], in [3], in [9], in assay [5], in assay [7] and in assay [8] was “inactive” throughout. Besides, the result in [2], in [4] and in assay [6] was inactive.
Regarding `CO[C@@]1(NC(=O)CSCC#N)C(=O)N2C(C(=O)O)=C(CSc3nnnn3C)CS[C@@H]21`, the Potency result in assay [1], in [3], in assay [9], in [5], in [7] and in assay [8] was “inactive” throughout. Also, the compound was classed as inactive in [2], in assay [4] and in assay [6].
Consider `Cc1cc(NS(=O)(=O)c2ccc(N)cc2)nc(C)n1`, for which the Potency entry in [1], in assay [3], in assay [9], in assay [5], in [7] and in assay [8] was “inactive” each time. For the same compound, the call in assay [2], in assay [4] and in assay [6] was inactive.
In the case of `CN1CCN(C2=Nc3cc(F)ccc3Cc3ccccc32)CC1`, the Potency in assay [1] is 13.3 µM (active). In addition, the compound was classed as inactive in [2], in assay [4] and in assay [6]. Besides, the Potency result in assay [3], in assay [9], in [7] and in [8] was “inactive” throughout.
For the compound `CCOC(=O)C(Br)c1ccccc1` (centres undefined), the Potency result in assay [1], in [3], in [9], in assay [5], in [7] and in [8] was “inactive” each time. The call in assay [2], in assay [4] and in [6] was inactive.
With `O=c1[nH]cnc2c1ncn2[C@@H]1O[C@H](CO)[C@@H](O)[C@H]1O`, the Potency result in [1], in assay [9], in [7] and in [8] was “inactive” in each case. Besides, the result in [2] was inactive.
In the case of `Cc1cc(S(=O)(=O)O)c(N)cc1Cl`, the Potency entry in assay [1], in [3], in assay [9], in assay [5], in assay [7] and in assay [8] was “inactive” throughout. The call in assay [2], in assay [4] and in assay [6] was inactive.
Take `CCCCC(CC)COC(=O)COc1cc(Cl)c(Cl)cc1Cl` (centres undefined): the Potency result in [1], in assay [3], in assay [9], in [5], in [7] and in [8] was “inactive” in each case. Further, the compound was classed as inactive in assay [2], in assay [4] and in assay [6].
